Results taken from PubChem BioAssay (Tox21).
Several values for one entry are separate records, joined by “and”; a condition that tells them apart may be missing. Equal entries are not always repeated. Records with an inconclusive call do not appear. Some structures have more than one record in an assay (separate samples or runs), and their calls can disagree. Activity calls are given as the source filed them. Unless noted, calls come from the whole dose curve; as a rule, active = well fitted curve in the direction sought with a large enough effect in the repeat runs; inconclusive = weak or mixed curves; inactive = no such curve, though single readings can be large; an effect the other way counts as inactive or inconclusive.

Legend:
[1] = A CellTox Green Cytotoxicity Assay to monitor cytotoxicity in HepG2 cells - 8 hour (AID 1224890); note: nearly all actives have a fitted effect of over 45% in size; note: potency is the fitted concentration of half-maximal effect
How it was run: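 Cytotoxicity was tracked as dead-cell DNA fluorescence in HepG2 cells treated with test compounds at 37 C; each time-point value comes from one kinetic series spanning 0, 8, 16, 24, 32 and 40 h.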

[2] = qHTS assay to identify small molecule antagonists of the estrogen receptor alpha (ER-alpha) signaling pathway using the BG1 cell line in the presence of 0.1 nM 17-beta-estradiol - cell viability counter screen (AID 1259241); note: nearly all actives have a fitted effect of over 40% in size
How it was run: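 Cells were plated and left 24 hr, compounds in DMSO were pinned in, 17beta-estradiol was added to 0.1 nM final, and after 22 hr CellTiter-Fluor reagent was added for 30 min before fluorescence was read.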

[3] = qHTS assay to identify small molecule antagonists of the androgen receptor (AR) signaling pathway using the MDA cell line in the presence of 0.5 nM R1881 - cell viability counter screen (AID 1259242); note: nearly all actives have a fitted effect of over 45% in size; note: potency is the fitted concentration of half-maximal effect
How it was run: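 Cells seeded at 3,000/well and allowed 5 hr at 37C, 0% CO2 before compound transfer and R1881 (0.5 nM final) addition; 16 hr later, live-cell protease fluorescence indicated cytotoxicity.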

[4] = qHTS assay to identify small molecule HDAC inhibitors (AID 1259364); note: potency is the fitted concentration of half-maximal effect;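 note: wild-type HCT-116 cells with endogenous class I/II HDAC activity; nearly all actives have a fitted effect of over 45% in size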
How it was run: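 HCT-116 wt cells, 1,500/well, overnight attach. Compounds (DMSO) 2 h, 37 °C. HDAC-Glo I/II, 30 min RT. Luminescence.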

[5] = qHTS assay to identify small molecule HDAC inhibitors - cell viability counter screen (AID 1259365); note: series mostly up to about 92 µM; nearly all actives have a fitted effect of over 50% in size
How it was run: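 Counter screen in wild-type HCT-116 cells: compounds dissolved in DMSO are pin-transferred onto overnight-plated cells and left 2hr at 37C. ATP-based CellTiter-Glo luminescence then measures viable cells.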

[6] = qHTS assay to identify small molecule agonists of the sonic hedgehog signaling (Shh) pathway - cell viability counter screen (AID 1259366); note: nearly all actives have a fitted effect of over 50% in size; note: potency is the fitted concentration of half-maximal effect
How it was run: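 Cells are plated at 2,000 per well and left 4hr at 37C, 5% CO2 before compound addition. After 23hr of treatment, CellTiter-Fluor reagent is added for 1hr at 37C and fluorescence is measured.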

[7] = qHTS assay to identify small molecule agonists of the sonic hedgehog signaling (Shh) pathway (AID 1259368; calls by dose curve;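 note: NIH/3T3-derived 3T3Gli1-Luc cells carrying a stable Gli1-driven firefly luciferase reporter; series mostly up to about 92 µM; nearly all actives have a fitted effect of over 15% in size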)
How it was run: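 Following a 24 hr incubation with DMSO-dissolved compounds at 37 C, 5% CO2, Gli1-Luc NIH/3T3-derived cells received luciferase reagent for 30 min at room temperature prior to luminescence measurement.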

[8] = qHTS assay to identify small molecule antagonists of the sonic hedgehog signaling (Shh) pathway (AID 1259369; calls by dose curve; note: nearly all actives have a fitted effect of over 45% in size; note: potency is the fitted concentration of half-maximal effect)
How it was run: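 Read-out is luminescence from a firefly luciferase gene controlled by the Gli1 response element, in 3T3Gli1-Luc cells pre-incubated 4hr then exposed to compounds and conditioned medium for 24hr.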

[9] = target: Estrogen receptor beta (Homo sapiens) (UniProt Q92731); test: qHTS assay to identify small molecule agonists of the estrogen receptor beta (ER-beta) signaling pathway (AID 1259377; active = well fitted activation curve with a large enough effect in the signal ratio in the repeat runs, not every such curve was filed as active; the % refers to the signal ratio; note: potency is the fitted concentration of half-maximal effect)
How it was run: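 Agonist mode cell assay in GripTite HEK293T cells expressing an ER-beta fusion that drives beta-lactamase from an Upstream Activator Sequence; 16 hr compound exposure at 37C, then 2 h LiveBLAzer B/G FRET substrate at room temperature, fluorescence read-out.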

[10] = target: Estrogen receptor beta (Homo sapiens) (UniProt Q92731); test: qHTS assay to identify small molecule antagonists of the estrogen receptor beta (ER-beta) signaling pathway (AID 1259378; active = well fitted inhibition curve with a large enough effect in the signal ratio in the repeat runs, not every such curve was filed as active; the % refers to the signal ratio)
How it was run: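 ER-beta-UAS-bla HEK293T cells in 2% charcoal-stripped FBS medium treated with compound plus 1nM final 17-beta-estradiol for 16 hr at 37C. Beta-lactamase reporter read by FRET substrate fluorescence after 2 hours at room temperature.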

[11] = qHTS assay to identify small molecule agonists of the estrogen receptor beta (ER-beta) signaling pathway - cell viability counter screen (AID 1259380); note: nearly all actives have a fitted effect of over 30% in size; note: potency is the fitted concentration of half-maximal effect
How it was run: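 Compounds dissolved in DMSO were pin-transferred onto ER-beta-UAS-bla HEK293T cells that had settled 6 hr, and exposure ran 16 hr at 37C. Following the reporter read, CellTiter-Glo luminescence after 30 min at room temperature indicated cytotoxicity.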

[12] = qHTS assay to identify small molecule antagonists of the estrogen receptor beta (ER-beta) signaling pathway - cell viability counter screen (AID 1259382); note: nearly all actives have a fitted effect of over 55% in size; note: potency is the fitted concentration of half-maximal effect
How it was run: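 CellTiter-Glo ATP luminescence measured after the LiveBLAzer read in the same wells; ER-beta-UAS-bla HEK293T cells, 16 hr compound treatment with 1nM 17-beta-estradiol agonist at 37C, 5% CO2.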

[13] = qHTS assay to identify small molecule agonists or antagonists of the thyroid stimulating hormone receptor (TSHR) signaling pathway - wild type cell line counter screen (AID 1259384; calls by dose curve)
How it was run: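 Wild-type Hek293 cells, 800/well, 18 h at 37C, then compound with Ro20-1724 for 30 min RT. cAMP by HTRF (cAMP-d2/anti-cAMP cryptate), 1 h RT, fluorescence read. 15 concentrations, triplicates.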

[14] = qHTS assay to identify small molecule antagonists of the sonic hedgehog signaling (Shh) pathway - cell viability counter screen (AID 1259367); note: nearly all actives have a fitted effect of over 55% in size; note: potency is the fitted concentration of half-maximal effect
How it was run: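 Tox21 library chemicals were tested on a Gli1-Luc NIH/3T3 clone (2,000 cells/well) stimulated by conditioned medium; viability was quantified as fluorescence from CellTiter-Fluor reagent added at 23 hr.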

[15] = qHTS assay to identify small molecule agonists of the androgen receptor (AR) signaling pathway in the presence of an antagonist - cell viability counter screen (AID 1259379); note: nearly all actives have a fitted effect of over 25% in size; note: potency is the fitted concentration of half-maximal effect
How it was run: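 Each compound was tested at 15 concentrations on MDA-kb2 cells in the presence of 3.0uM nilutamide. Viability was measured by CellTiter-Fluor fluorescence after a 16 hr incubation at 37C in a CO2-free atmosphere.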

[16] = target: Estrogen receptor (Homo sapiens) (UniProt P03372); test: qHTS assay to identify small molecule agonists of the estrogen receptor alpha (ER-alpha) signaling pathway in the presence of an antagonist (AID 1259383; calls by dose curve; note: top concentration of the series differs between compounds; nearly all actives have a fitted effect of over 15% in size)
How it was run: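 Luminescent ERE-luciferase reporter, VM7Luc4E2 cells (endogenous ER-alpha); 10.0nM ICI-182,780 final; 15-point compound titration; 22hr at 37C; ONE-Glo, 30min RT.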

[17] = target: Estrogen receptor (Homo sapiens) (UniProt P03372); test: qHTS assay to identify small molecule antagonists of the estrogen receptor alpha (ER-alpha) signaling pathway using the BG1 cell line in the presence of 0.1 nM 17-beta-estradiol (AID 1259244); note: nearly all actives have a fitted effect of over 50% in size
How it was run: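 Luciferase signal from VM7Luc4E2 ERE-reporter cells, co-dosed with test compound and 0.1 nM final 17beta-estradiol for 22 h, read with ONE-Glo.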

[18] = qHTS assay to identify small molecule phospholipidosis (PLD) inducers (AID 1259344; active = well fitted curve in the direction sought with a large enough effect; an effect the other way counts as inactive or inconclusive)
How it was run: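 Image-based: LipidTOX Red pit count/intensity per well and per cell; HepG2, 24 h compound at 37 C, PFA fixation, Hoechst counterstain.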

Measured: Potency

Sequence of Estrogen receptor beta (Homo sapiens) (Q92731 whole entry, looked up, the tested form may be a part): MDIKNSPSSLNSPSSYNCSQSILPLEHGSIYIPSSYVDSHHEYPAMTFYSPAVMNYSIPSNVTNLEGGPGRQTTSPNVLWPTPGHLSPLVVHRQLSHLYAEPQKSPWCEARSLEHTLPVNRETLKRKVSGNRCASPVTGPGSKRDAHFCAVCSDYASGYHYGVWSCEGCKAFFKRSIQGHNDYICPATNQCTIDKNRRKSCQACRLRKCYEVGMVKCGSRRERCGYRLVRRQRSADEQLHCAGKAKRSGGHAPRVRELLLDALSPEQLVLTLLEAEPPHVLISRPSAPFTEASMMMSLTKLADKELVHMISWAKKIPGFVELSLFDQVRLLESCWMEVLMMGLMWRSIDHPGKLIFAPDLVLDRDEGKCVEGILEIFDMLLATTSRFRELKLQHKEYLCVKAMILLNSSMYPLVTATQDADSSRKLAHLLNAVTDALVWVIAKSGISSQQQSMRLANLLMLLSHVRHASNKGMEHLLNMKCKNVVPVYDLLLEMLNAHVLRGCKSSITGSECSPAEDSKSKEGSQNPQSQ
Sequence of Estrogen receptor (Homo sapiens) (P03372 whole entry, looked up): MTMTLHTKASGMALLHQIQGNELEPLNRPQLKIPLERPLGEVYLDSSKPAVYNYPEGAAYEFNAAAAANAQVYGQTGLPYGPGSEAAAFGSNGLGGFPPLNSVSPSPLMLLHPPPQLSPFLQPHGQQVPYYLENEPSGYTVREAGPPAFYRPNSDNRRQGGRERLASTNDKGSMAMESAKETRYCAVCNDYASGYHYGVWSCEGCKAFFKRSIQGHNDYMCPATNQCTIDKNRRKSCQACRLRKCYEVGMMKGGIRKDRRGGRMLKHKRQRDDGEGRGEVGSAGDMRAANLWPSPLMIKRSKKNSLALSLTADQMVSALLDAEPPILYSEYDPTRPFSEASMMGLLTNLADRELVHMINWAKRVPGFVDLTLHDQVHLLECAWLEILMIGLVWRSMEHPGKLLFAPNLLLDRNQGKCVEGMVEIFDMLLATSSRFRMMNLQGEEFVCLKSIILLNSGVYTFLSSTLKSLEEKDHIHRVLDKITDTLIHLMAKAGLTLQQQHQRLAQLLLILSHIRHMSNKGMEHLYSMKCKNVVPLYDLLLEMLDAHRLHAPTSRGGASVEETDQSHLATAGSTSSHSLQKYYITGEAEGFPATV

CC(=O)CCc1ccccc1
not listed: [14] | [15] | [16] | [17] | [18]
inactive: all other assays above

CCCCCCCCCCCCN
inactive and 24.5 µM (active): [1]
inactive and 30.6 µM (active): [11]
27.3 µM (active) and inactive: [6]
54.5 µM (active) and inactive: [12]
not listed: [9] | [10] | [16] | [17] | [18]
inactive: all other assays above

CC1COc2ccccc2N1C(=O)C(Cl)Cl (configuration not stated)
active: [8] 15.3 µM
not listed: [14] | [15] | [17] | [18]
inactive: all other assays above

OCC#CCO
not listed: [16] | [17] | [18]
inactive: all other assays above

O=C(c1cc(O)c(O)c(O)c1)c1ccc(O)c(O)c1O
34.4 µM (active) and inactive: [8]
active: [6] 54.3 µM and 54.5 µM | [14] 54.5 µM | [15] 27.3 µM
not listed: [2] | [13] | [16] | [18]
inactive: all other assays above

CCCCCCCCCCC=CC1CC(=O)OC1=O (configuration not stated)
not listed: [9] | [10] | [15] | [16] | [17] | [18]
inactive: all other assays above

COC(=O)Nc1nc2ccc(Sc3ccccc3)cc2[nH]1
active: [8] 1.93 µM and 2.66 µM
not listed: [9] | [10] | [14] | [16] | [17]
inactive: all other assays above

CCCCNC(N)=O
not listed: [13] | [16] | [17] | [18]
inactive: all other assays above

O=C(O)c1ccc([N+](=O)[O-])cc1
not listed: [13] | [15] | [16] | [17] | [18]
inactive: all other assays above

c1ccc2[nH]cnc2c1
not listed: [9] | [10] | [13] | [16] | [17] | [18]
inactive: all other assays above

Cc1cc(O)c2c(c1)C(=O)c1cc(O)cc(O)c1C2=O
active: [4] 5.32 µM and 1.93 µM | [8] 34.4 µM | [9] 4.86 µM | [15] 26.7 µM and 30.6 µM
inactive and 48.6 µM (active): [3]
inactive and 54.5 µM (active): [14]
not listed: [2] | [10] | [16] | [18]
inactive: all other assays above

CCOC(=O)C1OC1c1ccccc1 (configuration not stated)
active: [4] 49.5 µM
not listed: [9] | [10] | [11] | [13] | [16] | [17] | [18]
inactive: all other assays above

CCCCC(CC)COC(C)=O (configuration not stated)
not listed: [15] | [16] | [17] | [18]
inactive: all other assays above
